# Laboratory results taken from PubChem BioAssay AID624256 (NMMLSC, 2012).
# In all, about 360,000 compounds went through this assay and about 3,700 (1%) were called active. Another 2% or so got no clear call; they are omitted.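 Rule for the calls: active = normalized GFP-positive differentiation at or above the plate's own cutoff, the solvent-only control mean plus 3 SD; inconclusive = no clear call, values can overlap the other calls; inactive = the rest.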 The full list was thinned out, with actives kept by preference.
# Assay: induction of myeloid progenitor differentiation, primary screen, cell-based, flow cytometry, MLPCN library (AID 624256);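 for GFP+ MAC1+ double positive: cells exposed to compound for four days before flow analysis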;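 for normalized GFP-positive differentiation: cells exposed to compound for four days before flow analysis; 0% = DMSO wells and 100% = fulvestrant positive control at 5 µM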
# Conditions: ER-HoxA9 myeloid progenitors, lysozyme-GFP differentiation, at 10 µM; GFP+ MAC1+ double positive: measured here: differentiation confirmed by MAC1 staining, stronger effect = higher value; normalized GFP-positive differentiation: stronger effect = higher value
Structure (SMILES),GFP+ MAC1+ double positive,normalized GFP-positive differentiation,outcome
CC1=C(C(=O)N(C(C)C)C(C)C)CC(CC(=O)NCCCCc2ccccc2)C(=O)N1CCC1=CCCCC1 (stereo not given),1%,–,inactive
CC1(C(=O)NS(=O)(=O)c2ccc(C#N)cc2)CCN1C(=O)CC1CCCC1 (stereo not given),0.6%,–,inactive
Cc1cc2nc(-c3ccc(F)cc3)c(Cc3ccsc3)n2c(C)c1Br,1.3%,–,inactive
CCc1ccc(NC(=O)C(=O)NNC(=O)c2cccs2)cc1,1.8%,–,inactive
Cc1cccc(C)c1NC(=O)C(c1cccc(F)c1)N1CCN(C)CC1 (stereo not given),2.3%,–,inactive
Cc1ccc(-c2cnc(C(O)c3cccc(C)c3C)[nH]2)cc1 (stereo not given),0.9%,–,inactive
COC(=O)Cc1c(-c2[nH]c3ccccc3c2CC(=O)OC)[nH]c2ccccc12,17.1%,207% (active),–
Cc1ccc(C)c(C(O)c2ncc(-c3cccc4ccccc34)[nH]2)c1 (stereo not given),0.8%,–,inactive
CC1Cc2ccccc2N1S(=O)(=O)c1cccc(C(=O)NCC(c2ccco2)N2CCCC2)c1 (stereo not given),1.4%,21.5% (active),–
CCc1nc2ccc(C(=O)NCc3ccc(OC)cc3)cn2c1N(CC)Cc1cccc(Br)c1,1.1%,–,inactive
CCc1nc2c(OCC(=O)C(C)(C)C)cccn2c1N(C)C(=O)c1ccccc1F,0.3%,–,inactive
O=C(NCCS(=O)(=O)N1CCN(c2ccccc2F)CC1)c1ccc(Br)o1,2.9%,–,inactive
CN(C)C1CN(Cc2cn(Cc3ccccc3)nn2)S(=O)(=O)C1 (stereo not given),1.6%,–,inactive
O=C(O)Cc1ccc(NCc2ccccc2Cl)cc1,0.6%,–,inactive
c1ccc(C[C@H]2CNCCN2CCC23CC4CC(CC(C4)C2)C3)cc1,4%,18.5% (active),–
O=C(c1ccco1)N1CCN(C(=O)C2CC(c3ccc(F)cc3)=NO2)CC1 (stereo not given),12.6%,34.4% (active),–
CC(=O)Nc1cc(-c2ccccc2N(C)C)cn2c(-c3ccc(F)c(Cl)c3)cnc12,1%,–,inactive
COc1cc(NC(=O)c2cccs2)ccc1NC(=O)c1ccccc1Cl,0.6%,–,inactive
CN(C)C(=O)c1cccc(-c2cnc3c(NC=O)cc(-c4ccc(F)cc4)cn23)c1,1.2%,–,inactive
Cc1[nH]c(=O)c(C(=O)/C=C/c2ccccc2)c2c1CCCC2,10.9%,31.7% (active),–
CCCc1cc(-c2n[nH]c(=S)n2Cc2ccccc2)cs1,5.8%,–,inactive
COc1ccc(C(C(=O)NCc2ccccc2)n2c(=O)c(-c3ccccc3)nc3ccccc32)cc1 (stereo not given),5.2%,–,inactive

Structure (SMILES),GFP+ MAC1+ double positive,normalized GFP-positive differentiation,outcome
O=C(NCc1cccnc1)c1cc(C2CCCCN2C(=O)CCc2ccccc2)on1 (stereo not given),0.7%,–,inactive
CC(C)CC(COCc1ccc(Cl)cc1)N1CCN(C(=O)c2ccc(C(F)(F)F)cc2)CCC1=O (stereo not given),5.1%,7.54% (active),–
O=C(CN1CCOC1=O)N1CCCC(Nc2ccc(F)c(F)c2)C1 (stereo not given),3.1%,–,inactive
CC(=O)N1CCN(Cc2cc(=O)oc3cc(C)ccc23)CC1,1.6%,–,inactive
CCOC(=O)[C@]12CCCC=C1N(CCC1=CCCCC1)C(=O)[C@H](CC(=O)N1CCOCC1)C2,4.8%,–,inactive
Cc1cc(=O)oc2c1c(C)nn2-c1ccc(Cl)cc1,0.3%,–,inactive
O=C(Nc1ccc(F)cc1)C(CCc1ccccc1)N1CCN(CC(=O)N2CCCC2)CC1 (stereo not given),1.3%,–,inactive
Cc1ccc2cccc([N+](=O)[O-])c2n1,0.8%,–,inactive
O=C1Nc2cc(C(=O)N3CCN(c4ccc(F)cc4)CC3)ccc2NC1CSCc1cccc(F)c1 (stereo not given),10.1%,56.9% (active),–
Cc1c(C(=O)OCC(=O)N(CCC#N)c2ccccc2)oc2c1ccc1ccccc12,5%,26.9% (active),–
CCCN1C2=C(C(=O)CCC2)C(c2ccc(O)c(Br)c2)C2=C1CCCC2=O,3.4%,78.6% (active),–
CC(NC(=O)c1cccc(S(=O)(=O)N2CCc3ccccc3C2)c1)c1ccco1 (stereo not given),0.3%,–,inactive
Cc1ccc2[nH]c3c(=O)n(Cc4ccccn4)cnc3c2c1,3%,–,inactive
Cn1c(CCC(=O)OCC(=O)NCc2ccccc2Cl)nc(=O)c2ccccc21,34.4%,369% (active),–
O=C(Nc1ccc(Cl)cc1)c1csc([C@H]2C[C@H](O)[C@@H](CO)O2)n1,0.4%,–,inactive
Cc1cc(=O)oc2c3c(cc(OCC(=O)NCC(O)c4ccccc4)c12)OC(C)(C)CC3 (stereo not given),7.8%,–,inactive
CCN(Cc1cc2cc(C)ccc2[nH]c1=O)S(=O)(=O)c1ccccc1,0.4%,–,inactive
CCOC(=O)[C@]12CCCC=C1N(CCC1=CCCCC1)C(=O)[C@H](CC(=O)NCCCOC)C2,2.8%,–,inactive
CCOc1ccc(CCN2C(=O)C(=O)N([C@@H](Cc3ccc(O)cc3)CN3CCC[C@H]3CN3C(=O)C(=O)NC[C@@H]3CC(C)C)C[C@@H]2Cc2ccccc2)cc1,1%,–,inactive
O=C(Cc1c(O)c2ccccc2[nH]c1=O)NCc1ccccc1,0.1%,–,inactive
O=C(COC(=O)c1ccc(O)cc1O)NC(=O)c1ccccc1,0%,–,inactive
CCCCCCCCN1C(=O)[C@H](CC(=O)NCC23CC4CC(CC(C4)C2)C3)C[C@@]2(C(=O)OC)CCCCC=C12,1%,–,inactive

Structure (SMILES),GFP+ MAC1+ double positive,normalized GFP-positive differentiation,outcome
Cc1nc2c(OCc3cccc(Cl)c3)cccn2c1N(C)CC1CC1,0.4%,–,inactive
CN(C(=O)c1cccc([N+](=O)[O-])c1)c1ccccc1C(=O)NCc1ccccc1,2.5%,45.3% (active),–
CC(=O)N1Cc2cc(C(=O)NCc3cccc(F)c3)nc(-c3cccc(C4=CCCC4)c3)c2[C@H]1CCO,0.3%,–,inactive
Cc1ccc(C(=O)Cn2cccn2)cc1,0.3%,–,inactive
CN=c1scc(-c2cc(OC)ccc2OC)n1/N=C/c1c(C)[nH]c2ccccc12,1.2%,–,inactive
CCN(CC)c1ccc([N+](=O)[O-])cc1C(=O)O,0.9%,–,inactive
Nc1nc2c(ncn2[C@@H]2O[C@H](CNS(=O)(=O)N3CCc4ccccc4C3)[C@@H](O)[C@H]2O)c(=O)[nH]1,0.7%,–,inactive
Clc1ccc(-n2nnnc2-c2cnc(-c3ccccn3)nc2-c2cccs2)cc1,0.7%,–,inactive
COc1ccc(C2(O)C(=O)Nc3ccccc32)cc1 (stereo not given),0.4%,–,inactive
Cc1ccc(C(=O)Nc2ncccc2C)cc1S(=O)(=O)N1CCOCC1,0.8%,–,inactive
CC1(C(=O)NCc2ccccc2)CN(S(C)(=O)=O)CC(=O)N1CC(F)(F)F (stereo not given),1.4%,–,inactive
O=S1(=O)CC(N2CCC(Cc3ccccc3)CC2)CN1Cc1ccccc1 (stereo not given),1.3%,–,inactive
Cc1ccc(S(=O)(=O)NCC(C)NS(C)(=O)=O)cc1 (stereo not given),2%,–,inactive
C[C@@H]1CN([C@@H](C)CO)C(=O)c2cc(NC(=O)C3CC3)ccc2O[C@H]1CN(C)C,1.9%,–,inactive
Cc1cc(C)c2nc3nc(C)cc(C)c3c(N)c2c1,2.1%,151% (active),–
CN(CCO)C(=O)c1nc[nH]c1C(=O)N(C)Cc1ccccc1,0.2%,–,inactive
CC(C)(C)N1C(=O)c2c(C(=O)OCc3ccccc3)[nH]c(-c3ccccc3)c2C1=O,1.4%,–,inactive
CCN(CC)CCN(C)C(c1ccnc2ccccc12)c1nnnn1-c1ccc2c(c1)OCCO2 (stereo not given),2.1%,–,inactive
CC(=O)C[C@@H]1OC[C@H](C)N1S(=O)(=O)c1ccc(C)cc1,3%,–,inactive
O=C1CCNCCN1[C@H](CO)Cc1ccccc1,1.1%,–,inactive
Cc1ccc(CSCC2Nc3ccc(C(=O)N4CCN(c5ccc(F)cc5)CC4)cc3NC2=O)cc1 (stereo not given),1.7%,–,inactive
C#CCNC(=O)C[C@@H]1C[C@@]2(C(=O)OCC)CCCC=C2N(Cc2ccco2)C1=O,1.5%,–,inactive

Structure (SMILES),GFP+ MAC1+ double positive,normalized GFP-positive differentiation,outcome
O=C(CCCN1C(=O)CCC1=O)Nc1ccc(Cl)c(C(F)(F)F)c1,8.3%,22.8% (active),–
NCCCNC(=S)NCCCN(Cc1ccc(Cl)cc1)c1ccc(Br)cn1,0.9%,–,inactive
Cc1ccccc1-c1nc(NC(C)C)nc2cc(-c3ccccc3)sc12,0.6%,–,inactive
O=C(NCc1cccnc1)c1cc(C2CCCN(C(=O)CCCc3ccccc3)C2)on1 (stereo not given),0.8%,–,inactive
COC(=O)[C@@]12C[C@@H](CC(=O)N3CCCCC3)C(=O)N(Cc3ccc4c(c3)OCO4)C1=CCC(C)(C)C2,1.1%,–,inactive
COc1ccc(NC(=O)/C(C#N)=C\c2cc(OC)c(OCc3ccc(C(=O)O)cc3)cc2Br)cc1,0.2%,–,inactive
O=C(Cc1cccs1)NCc1cccc(C(F)(F)F)c1,3.5%,341% (active),–
Cc1ccc(COc2ccc(C(=O)NN)cc2)cc1,4.6%,335% (active),–
CNC(=S)N/N=C/c1ccc(OCc2ccccc2)c(Br)c1,0.2%,–,inactive
CCCc1nc(NCc2ccc3c(c2)OCO3)c2nnn(Cc3ccccc3Cl)c2n1,0.8%,–,inactive
COC(=O)c1c(C)[nH]c(C(=O)/C=C/c2ccc(Cl)cc2)c1C,0.4%,–,inactive
CCN1C[C@@H]2[C@@H]3C(=O)N(Cc4ccccc4)C(=O)[C@@H]3[C@](C)(C1=O)N2C(=O)c1ccc(C(C)(C)C)cc1,1.2%,–,inactive
CC1CCCC(NC(=O)CN2CCN(Cc3ccc(Cl)cc3)C2=O)C1C (stereo not given),11.3%,111% (active),–
CN(C)c1ccc(C=C2C(=O)OC3(CCCC3)OC2=O)cc1,0.1%,–,inactive
C[C@H]([C@@H](O)[C@@H](O)[C@@H](C)C(C)(C)C)[C@H]1CC[C@H]2C3CC[C@H]4C[C@H](OS(=O)(=O)O)[C@@H](OS(=O)(=O)O)C[C@]4(C)[C@H]3CC[C@]12C (stereo not given in full),3.3%,–,inactive
O=C(Nc1ccccc1N1CCOCC1)c1ccncc1,1.1%,–,inactive
COc1cccc(/C=C2\SC(=S)N(CCCC(=O)N3CCOCC3)C2=O)c1,2.7%,19% (active),–
O=C(Cc1ccc(-c2ccccc2)cc1)NC(c1ccccc1)c1ccccc1,0.3%,–,inactive
CCCOC(=O)c1[nH]c2c(c1C)C(=O)CC(c1cc(OC)c(OC)c(OC)c1)C2 (stereo not given),8.6%,37% (active),–
